# CHOP inh = blocks CHOP induction under ER stress | inhibition, % at 10 µM | 220,000 tested, 3.8% active | CHO-K1 CHOP-promoter luciferase, tunicamycin-induced, 15-18 h;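 active means compounds that reduced the stress-induced luciferase reporter signal by more than about 70% of percent inhibition, limit read from the data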;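 further: 0% = tunicamycin plus vehicle and 100% = wells without tunicamycin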
# RAM inhibit = blocks the yeast RAM network | AID 868 | inhibition, % at 50 µM | S. cerevisiae dse1pr::URA3 reporter, 5-FOA growth OD615, 2 d; analog-sensitive cbk1-as2 kinase mutant strain | 190,000 tested, 1.8% active;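 active means inhibition above a set limit, 3 SD over mean compound inhibition, cut at about 8.4% in these data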;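 further: 0% = DMSO-only wells with no growth and 100% = 10 µM 1-NA-PP1 full growth; inhibition rescues growth on 5-FOA so higher OD means more RAM inhibition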
# Lmaj promast = reduces viability of Leishmania major promastigotes. resazurin fluorescence viability. inhibition, % at 10 µM. 200,000 tested, 9% active; in the data active means inhibition above about 50%;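 further: promastigotes grown with compound for 44 hours at 28 °C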
# WT yeast gro inh = growth inhibition of WT yeast, mitochondrial fusion screen. mitochondrial fusion phenotypic screen, WT strain. inhibition, % at 10 µM. 190,000 tested, 2.1% active. AID 1362; in the data active means inhibition above about 58%; tested in S. cerevisiae
# Active calls of the source: *; . = no result given. Sampled rows, rich in hits. Any-hit rate of the full collection: about 13%.
SMILES,CHOP inh,RAM inhibit,Lmaj promast,WT yeast gro inh
Cc1cc(C)c(C#N)c(SCC(=O)c2cccs2)n1,21,3,39,4
CCc1cccc(NC(=O)c2cc(OC)c(OC)c(OC)c2)c1,16,1,11,10
COc1cc(CNc2ncnc3c2[nH]c2ccc(C)cc23)cc(OC)c1,20,.,.,.
CN1CCN(Cc2ccc(Sc3ccc(Cl)cc3)c([N+](=O)[O-])c2)CC1,-3,0,100*,86*
O=C(Nc1nnc(-c2cccs2)o1)c1cccc(C(F)(F)F)c1,.,3,95*,62
CCOc1ccccc1NC(=O)C(NCCN(C)C)c1ccccc1 (stereo not given),6,1,4,5
O=C(c1cc(NC(=O)C23CC4CC(CC(C4)C2)C3)cc(NC(=O)C23CC4CC(CC(C4)C2)C3)c1)N1CCCCC1,71*,2,91*,14
C(=N\NCc1ccccc1)/c1ccc2nccnc2c1,-19,.,.,.
CC1(C)CC2CC(C)(CN2C(=O)COC(=O)c2n[nH]c(=O)c3ccccc23)C1 (stereo not given),2,1,-7,2
CN1CCN(C(=S)Nc2cc([N+](=O)[O-])ccc2Cl)CC1,-2,-1,66*,5
FC(F)(F)c1cc(-c2ccccc2)nc(NCc2cccnc2)n1,85*,0,21,9
COc1ccccc1-c1cc(C(=O)N2CCc3ccccc3C2)c2ccccc2n1,25,1,100*,38
COc1ccc(CC2(CO)CCN(Cc3ccc(NC(C)=O)cc3)CC2)cc1,29,1,14,7
O=C(Nc1ccc(F)cc1)N(CCCN1CCOCC1)Cc1cc2cc3c(cc2[nH]c1=O)OCCO3,-15,2,26,3
CCCCCC(=O)N/N=C/c1ccc(N(C)C)cc1,-25,1,-4,6
O=C(CCN1CCOCC1)c1ccccc1,-23,2,95*,20
CC(=O)Nc1ccc(S(=O)(=O)NCC(=O)OCC(=O)N2CCc3ccccc32)cc1,-27,1,-1,62*
O=C(CCc1nc(-c2ccccc2)no1)Nc1cc(C(F)(F)F)ccc1Cl,93*,5,-8,11
C=CCN1C(=O)C(Cc2ccc(SC(F)F)cc2)SC1=Nc1ccc(C(=O)O)cc1 (stereo not given),14,8.7*,-8,-15
COc1ccc(C(=O)N2CCN(c3ccccc3OC)CC2)cc1,1,0,-6,7
COc1ccc(OC)c(/C(O)=C/C(=O)C(=O)Nc2cc(C)ccc2OC)c1,2,2,93*,0
CCCCn1c(=N)n(CC(O)COc2ccc(C)cc2)c2ccccc21 (stereo not given),72*,0,101*,13
CCN(CC)C(=O)C(=O)N/N=C/c1ccc(C(=O)O)cc1,-7,-1,-5,9
COc1ccc2[nH]c(C)c(CCNC(=S)Nc3ccccc3C)c2c1,8,2,8,11
O=C(Nc1cccc(F)c1)c1ccc(Cn2cc([N+](=O)[O-])cn2)o1,-3,1,12,11
SMILES,CHOP inh,RAM inhibit,Lmaj promast,WT yeast gro inh
COc1ccc(/C=N/NC(=O)c2nn(-c3ccccc3)c(=O)c3c(N)scc23)cc1,-30,7,83*,3
Cc1cc(C)nc(N/C(=N\S(=O)(=O)Cc2ccccc2)Nc2ccc(F)c(Cl)c2)n1,5,0,-10,5
CCOc1ccc(CNCc2cccnc2)cc1,-13,0,90*,-8
Cc1cccc(/C=N\Nc2cn[nH]c(=O)c2Cl)c1,-1,9.8*,-4,-11
CCOC(=O)C1(Cc2ccccc2C(F)(F)F)CCN(C(C)COC)CC1 (stereo not given),29,2,10,10
CC(c1ccco1)N(C(=O)C12CC3(C)CC(C)(CC(C)(C3)C1)C2)c1ccccn1 (stereo not given),86*,4,-1,-11
C/C(=N\NS(=O)(=O)c1ccccc1)c1cc(Cl)cc(Cl)c1O,19,1,-5,4
Cc1ccc(-c2ccc(/C=N/n3cnnc3)o2)cc1Cl,28,1,71*,27
O=C(COC(=O)c1ccc(NS(=O)(=O)c2ccc(Br)s2)cc1)NC1CCCC1,23,7,-8,-3
O=C(c1cnn2c(C(F)(F)F)cc(-c3ccc4c(c3)OCO4)nc12)N1CCCCC1,31,2,99*,0
N#Cc1cc([N+](=O)[O-])ccc1NC(=O)COC(=O)CC1CCCC1,15,.,.,.
COc1cccc(CN2CCNC(=O)C2CC(=O)NCCn2ccc3ccccc32)c1OC (stereo not given),2,4,-9,-10

# Screens: PubChem BioAssay, several laboratories
